The subject of assay [1] is HIV-1 integrase (multimerization). The assay is described as follows: HIV-1 IN multimer formation enhancers, counter-screen for LEDGF/p75 integration inhibitor project, biochemical, TR-FRET (AID 1053131; in the data active means activation above about 8.9%). The following applies: TR-FRET HIV-1 integrase multimerization, at 7.7 µM, hits give high values. A general note: Counterscreens check selectivity or assay interference.

A short description of assay [2]: TR-FRET optical interference artefacts, confirmation, artefact control for LEDGF/p75-dependent integration inhibitor project, biochemical, HIV-1 IN multimerization (AID 1053135;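 active means inhibition above the mean over all tested compounds plus 3 SD, which no compound reached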;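 further: 0% = integrase with antibodies and DMSO and 100% = antibodies without integrase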). The note with it: TR-FRET optical interference counterscreen, at 7.7 µM, hits give high values.
Assay [3] has as its system HIV-1 integrase / human LEDGF/p75 complex. The assay is described as follows: inhibitors of HIV-1 IN-LEDGF/p75 DNA integration, confirmation, biochemical, TR-FRET (AID 1053136). The following applies: TR-FRET LEDGF/p75-dependent HIV-1 integration, at 3.7 µM, hits give high values. (In general: In TR-FRET formats the signal depends on donor and acceptor labels being close together.)

The target of assay [4] is Bcl-2-like protein 1 (Homo sapiens) (UniProt Q07817). Kind of assay: Bcl-xL inhibitors blocking Bim BH3 binding, confirmation, counter-screen for MCL1 inhibitor project, biochemical, fluorescence polarization (AID 2166;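 active means inhibition above a cutoff equal to the mean inhibition of all tested compounds plus 3 SD, cut at about 30% in these data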). The following applies: GST-Bcl-xL / FITC-Bim BH3 peptide FP binding; at 10.9 µM; hits give high values.
Sequence of Bcl-2-like protein 1 (Homo sapiens) (Q07817 whole entry, looked up): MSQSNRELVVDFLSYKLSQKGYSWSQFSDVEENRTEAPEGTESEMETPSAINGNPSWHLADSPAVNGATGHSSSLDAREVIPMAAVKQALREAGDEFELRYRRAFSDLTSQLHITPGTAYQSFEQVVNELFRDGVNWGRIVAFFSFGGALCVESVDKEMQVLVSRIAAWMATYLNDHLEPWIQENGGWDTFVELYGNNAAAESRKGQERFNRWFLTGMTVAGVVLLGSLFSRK
Assay [5] addresses Induced myeloid leukemia cell differentiation protein Mcl-1 (Homo sapiens) (UniProt Q07820). The assay is described as follows: inhibitors of MCL1 binding to BIM-BH3, confirmation, biochemical, fluorescence polarization, triplicate (AID 2168;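 active means inhibition above the average of all tested compounds plus 3 SD, cut at about 40% in these data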;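 further: 0% = DMSO wells and 100% = unlabeled Bim-BH3 control peptide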). The note with it: GST-MCL1 / FITC-Bim-BH3 fluorescence polarization; at 10.9 µM; hits give high values. On the technique in general: Polarisation of emitted light reports the rotation of a fluorescent probe.

Assay [6] concerns the target Platelet-activating factor acetylhydrolase (Homo sapiens) (UniProt Q13093). Kind of assay: pPAFAH (PLA2G7) enzyme inhibitors, confirmation, biochemical, fluorescence polarization, human (AID 463230;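 active means mean inhibition of the triplicate above the hit cutoff set for the earlier primary screen, cut at about 25% in these data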;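 further: 0% = enzyme with DMSO and 100% = wells lacking pPAFAH enzyme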). The note with it: recombinant pPAFAH, FP-Rh probe fluorescence polarization; at 3.39 µM; hits give high values.
Assay [7] concerns the target Serine protease HTRA1 (Homo sapiens) (UniProt Q92743). Kind of assay: HTRA1 protease inhibitors, retest, confirmation, biochemical, fluorescence polarization (AID 540248;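 active means mean inhibition over three repeats above a set limit taken from the earlier primary screen, cut at about 37% in these data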;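 further: 0% = HTRA1 with DMSO and 100% = wells lacking HTRA1; inhibitors block probe binding so polarization drops and inhibition rises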). The following applies: recombinant HTRA1, FP-rhodamine activity-based probe, at 5.96 µM, hits give high values.
The nature of assay [8]: compounds interfering with TAMRA-BSA probe, counter-screen for TCR-CD3 interaction inhibitor project, biochemical, fluorescence, TAMRA-labeled BSA (AID 652035; in the data active means inhibition above about 23%;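 further: 0% = buffer low control and 100% = reference high control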). The following applies: TAMRA-labeled BSA probe fluorescence counterscreen; at 9.4 µM; hits give high values.
Assay [9] deals with T-cell receptor (TCR)-CD3 interaction, human. Kind of assay: TCR-CD3 interaction inhibitors, retest, confirmation, biochemical, fluorescence, TAMRA-labeled TCR probe (AID 652036; in the data active means inhibition above about 19%). The following applies: TAMRA-labeled TCR probe fluorescence binding assay; at 9.4 µM; hits give high values.
Assay [10] deals with (Lyso)-N-acylphosphatidylethanolamine lipase (Mus musculus) (UniProt Q8VD66). The assay is described as follows: ABHD4 inhibitors, retest, confirmation, biochemical, fluorescence polarization, mouse (AID 720658;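 active means mean inhibition across replicates above the hit cutoff set in the primary screen, cut at about 30% in these data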;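 further: 0% = wild-type ABHD4 with DMSO and 100% = catalytically dead S159A mutant with DMSO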). The note with it: purified mABHD4, FP-Rh probe fluorescence polarization; at 8.92 µM; hits give high values.
Sequence of (Lyso)-N-acylphosphatidylethanolamine lipase (Mus musculus) (Q8VD66 whole entry, looked up): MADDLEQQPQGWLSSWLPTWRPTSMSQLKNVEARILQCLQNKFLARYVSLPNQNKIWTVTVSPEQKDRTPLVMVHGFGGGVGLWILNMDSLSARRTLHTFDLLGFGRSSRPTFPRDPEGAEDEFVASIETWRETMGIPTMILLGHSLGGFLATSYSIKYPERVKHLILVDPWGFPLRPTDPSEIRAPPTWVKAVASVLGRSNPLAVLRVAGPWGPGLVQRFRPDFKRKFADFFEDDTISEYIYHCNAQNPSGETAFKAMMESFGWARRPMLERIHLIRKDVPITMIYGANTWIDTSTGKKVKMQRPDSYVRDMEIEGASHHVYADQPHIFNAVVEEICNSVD
Assay [11] concerns the target Glutathione S-transferase omega-1 (Homo sapiens) (UniProt P78417). The assay is described as follows: GSTO1 inhibitor hit confirmation, counter-screen for RBBP9 inhibitor project, biochemical, fluorescence polarization, triplicate (AID 2176;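 active means inhibition above the primary screen's cutoff, its mean inhibition plus 3 SD, cut at about 35% in these data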;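 further: loss of polarization as inhibitors block binding of rhodamine sulfonate ester activity probe; 0% = GSTO1 with DMSO and 100% = wells lacking GSTO1 enzyme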). The note with it: recombinant GSTO1, probe fluorescence polarization; at 5.96 µM; hits give high values.
Assay [12] deals with Fam108b (Abhd17b) serine hydrolase [Mus musculus]. The assay is described as follows: mouse Fam108b serine hydrolase inhibitors, confirmation, counter-screen for RBBP9 inhibitor project, biochemical, fluorescence polarization, triplicate (AID 1978;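 active means inhibition above a limit from the primary screen, the mean over all compounds plus 3 SD, cut at about 19% in these data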;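 further: 0% = median of active Fam108b wells and 100% = catalytically dead S170A mutant; inhibitors free the probe so polarization falls as inhibition rises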). The note with it: recombinant Fam108b, FP-Rh probe fluorescence polarization; at 9.51 µM; hits give high values.
Assay [13] has as its target Protein-arginine deiminase type-4 (Homo sapiens) (UniProt Q9UM07). The assay is described as follows: human PAD4 inhibitors, confirmation, biochemical, fluorescence polarization (AID 488796;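 active means mean inhibition across replicates above the hit cutoff set by the earlier primary screen, cut at about 15% in these data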;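 further: inhibitors block active-site labeling by the probe so polarization falls; 0% = PAD4 with probe and DMSO and 100% = probe without PAD4 enzyme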). The note with it: recombinant PAD4, RCA probe fluorescence polarization; at 6.36 µM; hits give high values.
The target of assay [14] is Peroxisome proliferator-activated receptor gamma (Homo sapiens) (UniProt P37231). The assay is described as follows: agonists of PPARgamma SRC-2 coactivator recruitment, confirmation, biochemical, HTS (AID 1297; in the data active means activation above about 22%;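 further: 0% = vehicle alone and 100% = reference agonist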). The note with it: biochemical SRC-2 recruitment by PPARgamma; at 8 µM; hits give high values.
Sequence of Peroxisome proliferator-activated receptor gamma (Homo sapiens) (P37231 whole entry, looked up): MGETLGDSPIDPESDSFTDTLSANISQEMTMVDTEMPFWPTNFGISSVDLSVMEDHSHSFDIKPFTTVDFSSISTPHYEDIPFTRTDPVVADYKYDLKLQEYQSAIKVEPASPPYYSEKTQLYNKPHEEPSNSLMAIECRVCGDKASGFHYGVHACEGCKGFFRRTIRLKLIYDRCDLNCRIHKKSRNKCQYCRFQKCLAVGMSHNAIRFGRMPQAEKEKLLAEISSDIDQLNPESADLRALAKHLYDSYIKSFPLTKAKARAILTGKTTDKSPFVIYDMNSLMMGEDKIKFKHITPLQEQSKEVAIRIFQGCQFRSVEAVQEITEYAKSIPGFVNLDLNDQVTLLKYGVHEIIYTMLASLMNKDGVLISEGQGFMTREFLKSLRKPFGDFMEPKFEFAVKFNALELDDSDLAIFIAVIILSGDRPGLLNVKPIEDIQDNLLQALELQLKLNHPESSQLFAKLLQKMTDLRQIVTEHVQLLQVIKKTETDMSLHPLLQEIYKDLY
Assay [15] has the same target. The assay is described as follows: PPARgamma agonists recruiting SRC-1 coactivator, confirmation, biochemical (AID 1300; in the data active means activation above about 20%;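 further: 0% = vehicle wells and 100% = reference agonist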). The note with it: PPARgamma–SRC-1 coactivator recruitment biochemical assay; at 8 µM; hits give high values.
Assay [16] deals with Peroxisome proliferator-activated receptor gamma (Homo sapiens) + Nuclear receptor coactivator 3 (Homo sapiens) (UniProt P37231+Q9Y6Q9). The assay is described as follows: PPARgamma-driven SRC-3 coactivator recruitment agonists, confirmation, biochemical (AID 1301; in the data active means activation above about 24%;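 further: 0% = vehicle wells and 100% = reference agonist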). The following applies: biochemical PPARgamma-SRC-3 coactivator recruitment, agonist mode; at 8 µM; hits give high values.
Sequence of Peroxisome proliferator-activated receptor gamma (Homo sapiens) + Nuclear receptor coactivator 3 (Homo sapiens) (P37231 whole entry, looked up): as above
Sequence of Peroxisome proliferator-activated receptor gamma (Homo sapiens) + Nuclear receptor coactivator 3 (Homo sapiens) (Q9Y6Q9 whole entry, looked up): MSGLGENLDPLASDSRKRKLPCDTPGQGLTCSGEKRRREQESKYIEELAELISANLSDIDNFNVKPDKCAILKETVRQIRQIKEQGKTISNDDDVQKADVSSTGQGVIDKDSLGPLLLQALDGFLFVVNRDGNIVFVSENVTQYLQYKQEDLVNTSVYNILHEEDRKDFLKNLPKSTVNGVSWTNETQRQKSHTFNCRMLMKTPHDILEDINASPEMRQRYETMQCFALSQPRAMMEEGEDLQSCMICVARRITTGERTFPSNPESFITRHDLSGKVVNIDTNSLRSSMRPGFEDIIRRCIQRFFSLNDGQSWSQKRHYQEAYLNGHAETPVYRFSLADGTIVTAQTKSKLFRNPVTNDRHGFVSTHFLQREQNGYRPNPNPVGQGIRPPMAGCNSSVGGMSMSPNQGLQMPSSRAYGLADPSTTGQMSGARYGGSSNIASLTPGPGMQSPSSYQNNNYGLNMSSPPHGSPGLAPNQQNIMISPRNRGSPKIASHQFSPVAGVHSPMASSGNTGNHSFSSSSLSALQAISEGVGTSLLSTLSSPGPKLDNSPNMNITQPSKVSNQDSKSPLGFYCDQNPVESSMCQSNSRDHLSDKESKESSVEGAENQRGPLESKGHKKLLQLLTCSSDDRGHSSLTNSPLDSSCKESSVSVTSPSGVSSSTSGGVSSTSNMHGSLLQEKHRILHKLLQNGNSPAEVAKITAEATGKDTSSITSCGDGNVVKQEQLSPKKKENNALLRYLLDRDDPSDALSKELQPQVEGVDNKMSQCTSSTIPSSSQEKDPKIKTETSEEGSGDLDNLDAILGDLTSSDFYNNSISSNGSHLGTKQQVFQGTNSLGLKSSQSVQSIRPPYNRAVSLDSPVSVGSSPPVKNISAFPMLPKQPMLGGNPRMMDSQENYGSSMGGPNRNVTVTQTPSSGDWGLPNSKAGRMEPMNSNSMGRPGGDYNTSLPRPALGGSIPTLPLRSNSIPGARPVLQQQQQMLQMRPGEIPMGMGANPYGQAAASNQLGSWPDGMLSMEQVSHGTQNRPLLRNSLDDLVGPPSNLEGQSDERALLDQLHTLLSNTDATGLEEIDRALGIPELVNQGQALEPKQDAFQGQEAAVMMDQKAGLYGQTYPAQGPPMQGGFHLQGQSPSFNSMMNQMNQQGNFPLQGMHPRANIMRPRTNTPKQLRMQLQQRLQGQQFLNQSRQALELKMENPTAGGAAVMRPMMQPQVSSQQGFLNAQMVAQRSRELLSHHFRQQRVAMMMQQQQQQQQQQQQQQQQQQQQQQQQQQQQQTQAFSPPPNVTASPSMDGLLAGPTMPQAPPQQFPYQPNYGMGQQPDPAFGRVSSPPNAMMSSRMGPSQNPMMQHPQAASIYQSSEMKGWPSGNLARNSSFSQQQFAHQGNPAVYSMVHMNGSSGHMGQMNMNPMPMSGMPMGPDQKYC

The list shows a part of the results. Values without a mark were called inactive. Calls of active or inactive are those of the source. Unless noted, no stated cut-off is given here; in the data, active means inhibition above about 14%; inactive means the rest.

What is called inhibition is the drop in the measured response relative to a control, in per cent.

Sequence of Platelet-activating factor acetylhydrolase (Homo sapiens) (Q13093 whole entry, looked up): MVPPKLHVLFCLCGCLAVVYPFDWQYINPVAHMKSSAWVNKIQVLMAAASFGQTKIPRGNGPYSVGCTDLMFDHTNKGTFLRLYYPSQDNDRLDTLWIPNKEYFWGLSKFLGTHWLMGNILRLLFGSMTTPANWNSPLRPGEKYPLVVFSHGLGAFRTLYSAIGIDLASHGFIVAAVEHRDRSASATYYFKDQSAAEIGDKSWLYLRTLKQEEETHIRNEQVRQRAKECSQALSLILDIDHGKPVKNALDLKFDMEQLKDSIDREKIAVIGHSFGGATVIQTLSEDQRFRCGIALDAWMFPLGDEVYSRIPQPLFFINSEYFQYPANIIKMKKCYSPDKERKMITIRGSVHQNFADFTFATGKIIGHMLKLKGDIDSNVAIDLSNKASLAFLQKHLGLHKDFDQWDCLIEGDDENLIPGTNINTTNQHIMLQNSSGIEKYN
Sequence of Glutathione S-transferase omega-1 (Homo sapiens) (P78417 whole entry, looked up): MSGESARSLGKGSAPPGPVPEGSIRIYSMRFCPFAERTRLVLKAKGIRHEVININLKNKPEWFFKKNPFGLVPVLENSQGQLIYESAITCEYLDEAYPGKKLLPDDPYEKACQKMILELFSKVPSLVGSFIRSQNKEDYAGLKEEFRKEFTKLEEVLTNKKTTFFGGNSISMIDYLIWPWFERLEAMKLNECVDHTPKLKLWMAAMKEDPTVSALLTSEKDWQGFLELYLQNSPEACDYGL
Sequence of Protein-arginine deiminase type-4 (Homo sapiens) (Q9UM07 whole entry, looked up): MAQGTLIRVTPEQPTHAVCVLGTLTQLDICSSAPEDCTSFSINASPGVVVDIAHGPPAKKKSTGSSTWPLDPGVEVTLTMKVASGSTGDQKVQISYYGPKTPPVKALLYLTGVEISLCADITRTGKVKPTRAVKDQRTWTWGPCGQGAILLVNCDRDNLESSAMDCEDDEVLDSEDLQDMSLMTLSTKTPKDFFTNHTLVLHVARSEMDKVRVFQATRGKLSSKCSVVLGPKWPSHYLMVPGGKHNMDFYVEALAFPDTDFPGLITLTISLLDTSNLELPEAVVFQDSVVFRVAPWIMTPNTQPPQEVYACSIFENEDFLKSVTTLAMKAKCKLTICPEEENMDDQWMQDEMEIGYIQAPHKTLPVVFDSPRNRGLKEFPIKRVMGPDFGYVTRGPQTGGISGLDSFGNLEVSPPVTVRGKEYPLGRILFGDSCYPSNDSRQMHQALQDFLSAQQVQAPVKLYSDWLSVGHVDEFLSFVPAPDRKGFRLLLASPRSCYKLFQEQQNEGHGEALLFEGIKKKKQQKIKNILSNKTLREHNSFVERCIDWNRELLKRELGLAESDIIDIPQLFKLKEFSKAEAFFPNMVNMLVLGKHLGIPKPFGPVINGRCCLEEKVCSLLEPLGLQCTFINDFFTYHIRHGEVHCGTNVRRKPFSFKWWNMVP
Sequence of Induced myeloid leukemia cell differentiation protein Mcl-1 (Homo sapiens) (Q07820 whole entry, looked up): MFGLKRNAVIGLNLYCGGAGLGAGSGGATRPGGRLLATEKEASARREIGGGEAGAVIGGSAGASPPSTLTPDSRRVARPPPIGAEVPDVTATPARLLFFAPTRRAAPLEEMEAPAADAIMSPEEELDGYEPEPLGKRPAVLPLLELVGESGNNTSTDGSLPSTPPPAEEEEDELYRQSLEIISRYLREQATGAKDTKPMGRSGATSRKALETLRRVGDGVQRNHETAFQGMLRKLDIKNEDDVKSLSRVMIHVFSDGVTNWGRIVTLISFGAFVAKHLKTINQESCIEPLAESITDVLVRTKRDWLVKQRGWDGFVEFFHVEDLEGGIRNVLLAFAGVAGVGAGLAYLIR

As for `COc1cc(NC(=O)COC(=O)c2ccc([N+](=O)[O-])s2)cc(OC)c1OC`, the activation in assay [1] is -0.28%. The figures for the inhibition in [2] and in assay [3] were 1.01% and 51.5% (active), respectively.
As to `O=C(Nc1nnc(-c2ccco2)o1)c1ccc(S(=O)(=O)N2CCOCC2)cc1`, in assay [1], the activation was 0.8%. For the same molecule, the results for the inhibition in [2] and in assay [3] were -4.01% and -5.04%, respectively.
The like results for `C=CCn1c2ccccc2c2nnc(SCc3[nH]c(=O)[nH]c3C(=O)CCCCC(=O)OCC)nc21` were, in that order, -0.48%, 2.45% and 24% (active).
The like results for `COc1ccc(S(=O)(=O)N2CCCCC2)cc1C(=O)NC1CCS(=O)(=O)C1` (centres undefined) were, in that order, -2.17%, 10.9% and -3.25%.
In the same order, the values of `Cc1ccc(-c2nn(-c3ccccc3)cc2/C=C2\SC(=S)N(CCCCCC(=O)O)C2=O)o1` are 97.9% (active), -492% and 41.5% (active).
In the case of `C[C@H]([C@@H](O)[C@@H](O)[C@@H](C)C(C)(C)C)[C@H]1CC[C@H]2C3CC[C@H]4C[C@H](OS(=O)(=O)O)[C@@H](OS(=O)(=O)O)C[C@]4(C)[C@H]3CC[C@]12C` (some centres undefined), the activation in assay [1] is -1.87%. Moreover, the inhibition is 6.58% in assay [2] and 32.4% (active) in [3].
In the same order, the values of `Clc1cc(NC2CCCCC2)ncn1` are -0.3%, 1.2% and -4.64%.
For `Cc1cc(SCC(=O)NCCN2C(=O)CSC2=O)nc2ccccc12`, in assay [1], the activation was 0.99%. Besides, the figures for the inhibition in assay [2] and in [3] were -4.97% and 1.78%, respectively.
As for `CC(=NCc1ccc2c(c1)OCO2)C1=C(O)c2ccccc2C1=O`, the activation in assay [1] is 0.56%. In addition, the values for the inhibition in assay [2] and in assay [3] were -2.08% and -0.38%, respectively.
Take `CN(Cc1ccc(F)cc1)C(=O)CN1C(=O)c2ccccc2S1(=O)=O`: the activation in assay [1] was -1.2%. Moreover, the inhibition in assay [2] is 4.33%; in assay [3], -12.2%.
In the same order, the values of `CCN(CC)CCOc1ccc2c(c1)C(=NNC(=O)c1ccccn1)c1cc(OCCN(CC)CC)ccc1-2` are 2.34%, -8.61% and 6.51%.
`Cc1c(CC(=O)N2CCN(C(=O)C3COc4ccccc4O3)CC2)c(=O)oc2c(O)c(O)ccc12` (centres undefined): the inhibition was 69.1% (active) in assay [4]; 89% (active) in assay [5]; 78.1% (active) in [6]; 88.8% (active) in [7]; -7.93% in assay [8]; 60.5% (active) in assay [9]. Further, the inhibition is 16% in assay [10], -84.6% in [2] and 86.8% (active) in assay [3]. In addition, in assay [1], the activation was 16.8% (active).
On to `CCOC(=O)c1ccc(NC(=O)CSc2ncccn2)cc1`, for which the activation in assay [1] was -0.25%. Also, the inhibition is 1.28% in assay [2] and -6.96% in [3].
Consider `COc1ccc(S(=O)(=O)/N=C2\C=C(NS(=O)(=O)c3ccccc3)C(=O)c3ccccc32)cc1`, for which the values for the inhibition in [11], in [2] and in assay [3] were 72.9% (active), 10% and 5.95%, respectively. Also, the activation in [1] is -2.79%.
With `Cc1cc(C(=O)NN=C/C=C/c2ccco2)n[nH]1`, in [1], the activation was 10.3% (active). For the same molecule, the figures for the inhibition in assay [2] and in assay [3] were -36.8% and 6.81%, respectively.
Take `COc1cc(/C=C2\CCCc3c2nc2ccccc2c3C(=O)O)cc(Cl)c1O`: the activation in assay [1] is -1.15%. The figures for the inhibition in [2] and in assay [3] were 5.85% and -2.25%, respectively.
With `Cc1cc(=O)n2[nH]c(-c3sccc3-n3c(C)ccc3C)cc2n1`, the activation in assay [1] was 4.52%. Further, the inhibition in assay [2] is -16.3%; in [3], 1.35%.
On to `Cc1cc(C)c2nc(-c3ccco3)cc(C(=O)O)c2c1`, for which the activation in [1] is 2.58%. Also, the inhibition in [2] is -12.9%; in [3] it was 63.6% (active).
As to `Cc1ccc(C(=O)N2CCCc3ccccc32)c(Cl)c1`, the activation in [1] was -0.4%. Moreover, the figures for the inhibition in assay [2] and in assay [3] were 2.02% and 1.35%, respectively.
As to `CC(C)Cn1c(N)c(C(=O)NCc2cccs2)c2nc3ccccc3nc21`, the inhibition in assay [11] was -4.29%; in assay [2], -13.3%; in assay [3], -3.17%. Moreover, the activation in assay [1] was 3.66%.
Regarding `O=C(COC(=O)CCC(=O)c1cccs1)NCc1ccco1`, the activation in assay [1] was 11.5% (active). Moreover, the inhibition in assay [2] was -58.1%; in assay [3], 19.2% (active).
`Nc1ccc2nc3c(=O)[nH]c(=S)[nH]c3nc2c1`: the inhibition in [12] was 44.2% (active); in [11], 62% (active); in assay [6], 32.2% (active); in assay [13], 45.3% (active); in [8], 10.6%; in assay [9], 120% (active). The inhibition in assay [10] was 53.5% (active); in [2], -245%; in assay [3], 83% (active). For the same molecule, in assay [1], the activation was 48.6% (active).
For the molecule `Cc1ccc(N=C2NC(=O)/C(=C/C=C/c3ccco3)S2)cc1C`, the inhibition in [6] was 31.1% (active); in assay [2], -49.5%; in assay [3] it was 45.2% (active). Moreover, in assay [1], the activation was 13.8% (active).
Turning to `C=CCN1C(=O)C(O)(CC(=O)c2ccccn2)c2ccccc21` (centres undefined), in assay [1], the activation was 0.97%. Further, the inhibition in assay [2] is -4.84%; in assay [3] it was 0.38%.
Regarding `Clc1ccc(C2=CSC3=Nc4cccc5cccc(c45)N23)cc1`, the inhibition in assay [11] was 85.1% (active); in [13], -2.56%; in [7], 13.7%; in assay [10] it was 37.5% (active); in [2], -8.94%; in assay [3], 24.5% (active). The activation in [1] is 2.48%.
With `CN(C)c1ccc(N/C=C/C(=O)C(F)(F)F)cc1`, the activation in assay [14] is 21.7%; in assay [15], 15.3%; in assay [16] it was 12.7%; in [1] it was 14.5% (active). Moreover, the inhibition was 6.83% in assay [11]; -0.71% in assay [6]; 1.99% in assay [13]; 5.14% in assay [7]; 0.92% in assay [8]; 2.09% in assay [9]. Besides, the inhibition in assay [10] was 2.7%; in assay [2], -51.7%; in assay [3] it was 0%.
